Screening data from PubChem BioAssay.
Only some compounds are listed: those with a hit (about 2.4% of all), similar ones and a draw of the others.
D2 ag-1 = human D2 receptor agonism in beta-arrestin assay; P14416; DiscoveRx PathHunter D2 beta-arrestin, luminescence, 90 min; 100% = 57 uM dopamine signal; activation, % (no concentration beside the values); hit rate 0.084% among 360,000; AID 624465; in the data active = activation above about 40%
Target sequence (P14416 whole entry, looked up): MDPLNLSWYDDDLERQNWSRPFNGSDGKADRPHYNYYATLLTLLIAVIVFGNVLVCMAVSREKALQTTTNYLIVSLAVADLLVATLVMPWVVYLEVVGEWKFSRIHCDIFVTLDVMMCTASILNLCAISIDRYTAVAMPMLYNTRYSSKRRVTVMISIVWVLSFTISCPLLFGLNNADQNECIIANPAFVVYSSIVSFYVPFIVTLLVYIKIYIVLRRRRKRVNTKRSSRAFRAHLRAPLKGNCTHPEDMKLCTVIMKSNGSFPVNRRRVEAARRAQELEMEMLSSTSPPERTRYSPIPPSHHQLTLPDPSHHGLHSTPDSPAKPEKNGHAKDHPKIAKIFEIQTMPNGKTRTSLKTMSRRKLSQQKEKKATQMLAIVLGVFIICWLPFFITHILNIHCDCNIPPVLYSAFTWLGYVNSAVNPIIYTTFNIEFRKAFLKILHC
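DiscoveRx PathHunter D2 beta-arrestin cells (2,100/well) attached overnight, then compound-stimulated 90 min at 37 C in HBSS/10 mM HEPES/0.1% Tween-20 buffer; beta-galactosidase complementation read by luminescence after 1 h at ambient temperature. Dopamine 57 uM final (EC100) as control.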
D2 antag = antagonizes the human D2 dopamine receptor; hit rate 2% among 340,000; inhibition, % at 10 µM; HEK293 TREx D2 cells, calcium flux, dopamine EC80; in the data active = inhibition above about 30%; inactive = below that, where a call was filed; also: 0% is about no effect
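Calcium mobilization kinetics were recorded at 1 s intervals in tetracycline-induced HEK293 T-REx D2 cells, first for 180 s after compound addition and then 180 s after EC80 dopamine.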
D2 PAM-1 = potentiates the human D2 dopamine receptor allosterically. P14416. DiscoveRx D2 beta-arrestin cells, luminescence, 90 min; 100% = 57 uM dopamine signal. AID 624464. hit rate 0.23% among 360,000. potentiation, % (test concentration not listed); in the data active = potentiation above about 50%
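D2 cells co-treated with compound plus 50 nM dopamine (EC20) for 90 min at 37 deg C to detect potentiation. Beta-arrestin recruitment was read as enzyme-fragment luminescence after 1 h at ambient temperature. Full response was set by 57 uM dopamine.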
D2 ag-2 = activates the human D2 dopamine receptor; P14416; HEK293 T-REx D2 cells, calcium flux agonist mode; activation, % at 2 µM; hit rate 0.53% among 340,000;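 active = activation over 3 SD above normal in the single-dose calcium agonist read, cut at about 30% in these data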; also: 0% is about no effect
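Agonism scored from kinetic calcium signal (1 read/sec, 180 s) following compound pin transfer, after a 10 s baseline. Cells: HEK293 Trex line expressing inducible D2 receptor coupled to calcium, dye-loaded after overnight culture at 30 C.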
D2 PAM-2 = D2 dopamine receptor (human) potentiation; P14416; AID 485347; hit rate 0.34% among 340,000; potentiation, % at 10 µM; HEK293 T-REx D2, calcium flux, EC20 dopamine potentiation;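 active = potentiation over 3 SD above the plate norm, cut at about 30% in these data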; also: 0% is about no effect
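Using a no-wash calcium dye in inducible, force-coupled HEK293 Trex cells expressing D2, we tracked fluorescence each second for 180 s after compound, then for 180 s after EC20 dopamine to detect augmented signalling.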
Starred values were filed as active, the others as inactive; u = inconclusive; x = no result shown; ! = not confirmed by another sample.

SMILES | D2 ag-1 | D2 antag | D2 PAM-1 | D2 ag-2 | D2 PAM-2
CCN(CC)c1ccc2cc(C(=O)Nc3ccccn3)c(=O)oc2c1 | -0.2 | 1.7 | 0.3 | 39.4* | 4.6
CCCS(=O)(=O)NCCc1csc2nc(-c3ccc(OC)cc3)nn12 | x | x | x | 0.0 | 9.2
Cc1oc2cc(O)ccc2c(=O)c1Oc1ccccc1 | -3.0 | 17.0 | -17.0 | 0.3 | 5.1
CC(=O)c1ccc(NC(=O)N[C@@H](CC(C)C)C(=O)O)cc1 | -4.7 | -10.9 | -21.9 | -0.3 | -8.2
C=CCSc1nc(C)c(CC=C)c(=O)[nH]1 | -1.6 | -10.6 | -4.5 | 0.7 | 34.9*
CC1=CC(=O)CC2C1(C)CCC(C)C2(C)CCC(C)CC(=O)O (configuration not stated) | 1.6 | 32.3* | -18.1 | 0.0 | 2.3
COc1ccc(S(=O)(=O)N(CC(=O)Nc2ccc(C)cc2)c2ccc(C)cc2)cc1OC | x | x | x | 1.3 | -2.3
CCCc1ccc(OCc2ccc(C(=O)Nc3ccccc3C(=O)OC)o2)cc1 | x | x | x | -0.2 | 9.3
COc1cc(NC(=O)Cc2c(C(=O)O)n(C)c3ccccc23)cc(OC)c1OC | 5.0 | x | -4.1 | x | x
Cc1ccc(S(=O)(=O)N(C)C)cc1NC(=O)COC(=O)C1CCN(S(=O)(=O)c2cccs2)CC1 | -3.7 | 35.4* | -3.6 | -0.4 | 0.4
CC(C)(C)OC(=O)N1CCCC1C(=O)NC(Cc1ccccc1)C(=O)O (configuration not stated) | -2.6 | 31.8* | 0.8 | 1.6 | 7.6
Cn1c(=O)[nH]c(=O)c2c1nc(N1CCOCC1)n2CCN1CCOCC1 | -3.8 | -5.7 | -3.3 | 0.9 | 3.5
CC1CCN(c2c([N+](=O)[O-])nn(-c3ccc4c(c3)OCCO4)[n+]2[O-])CC1 | 9.9 | -2.0 | 75.2* | 0.1 | 1.4
Cc1ccccc1-c1nc2scc(CCNS(=O)(=O)c3ccccc3)n2n1 | x | x | x | x | -1.1
Cc1ncc([N+](=O)[O-])n1CCO | -5.9 | 38.2*! | -1.6 | 0.3 | 5.2
C=C(C)C(=O)Nc1cccc(C2=NOC3(C2)C[C@@H](C(N)=O)N(C(=O)c2ccc(OC)cc2)C3)c1 (some centres not stated) | -2.1 | 7.7 | -6.1 | -0.1 | -5.8
COc1ccc(Br)cc1CNc1ccc(O)cc1 | 9.9 | 12.5 | 55.1* | -1.1 | x
CCN(CC(=O)Nc1cc(Cl)ccc1C)C(=O)COc1ccccc1F | -3.2 | 39.9* | -28.1 | -2.4 | 4.3
Cc1nc(Cl)sc1C(=O)Nc1ccccc1 | -9.2 | -1.3 | 4.8 | 0.0 | -2.2
O=C(CN1CCN(C2CCCCC2)CC1)c1c[nH]c2ccccc12 | -1.9 | 41.6* | -30.7 | 1.0 | -24.4
O=[N+]([O-])c1nn(-c2ccc3c(c2)OCCO3)n(O)c1=Nc1ccccc1 | u | -4.0 | u | -0.9 | 9.4
COc1cc(OC)c(OC)cc1CNCCSc1nnnn1-c1ccccc1 | x | x | x | -0.3 | -18.6
C/C=C/C=C\C(=O)Nc1cccc(C2=NOC3(C2)C[C@H](C(N)=O)N(C(=O)CC#N)C3)c1 (some centres not stated) | -6.4 | 33.2* | -3.9 | -0.4 | -3.4
Cc1cccc(C)c1NC(=O)CCCn1c(=O)c2cccn2c2ccccc21 | x | x | x | -0.1 | -2.2
CCOc1ccccc1N(C)C(=O)c1cc(S(=O)(=O)NCc2ccc(C)cc2)ccc1F | x | x | x | 0.1 | -5.5
SMILES | D2 ag-1 | D2 antag | D2 PAM-1 | D2 ag-2 | D2 PAM-2
C=CCN1C(c2ccc(Br)cc2)=CS/C1=C(\C#N)c1nnc(N2CCOCC2)n1-c1ccccc1 | 0.9 | x | -9.5 | x | x
CCn1c(CN2CCCCC2)nc2cc(NC(=O)c3cc(OC)c(OC)c(OC)c3)ccc21 | x | x | x | 21.1 | 1.5
Cc1ccc(C)c(NC(=O)CCc2nc3cccnc3n2Cc2cccs2)c1 | x | x | x | -0.8 | 1.5
O=C(N/C=C/n1cnc2cc(C(F)(F)F)ccc21)c1ccccc1F | 0.7 | -7.5 | -8.4 | -0.2 | 83.2*
CCCCC1=CC2=CC(=O)C(C)(OC(=O)CC)C(=O)C2=CN1Cc1ccc(OC)cc1 (configuration not stated) | 3.1 | 30.9* | -1.2 | -0.2 | 9.4
COc1ccc(NC(=O)c2c(NCc3ccc(C)o3)sc3c2CCCCC3)c(OC)c1 | x | x | x | x | 13.1
CCCOc1ccc(C(=O)NCC(c2cccs2)N(C)C)cc1 (configuration not stated) | -1.9 | 14.4 | -1.2 | -0.9 | -10.4
Cc1nn(CC(=O)NCCCN2CCN(C)CC2)c(=O)c2cc(-c3ccccc3)nn12 | 2.2 | 3.5 | -16.0 | 0.0 | 30.1*
CC1=CS(=O)(=O)CC1Sc1nc2ccccc2[nH]1 (configuration not stated) | -0.6 | 37.7* | 4.1 | 0.2 | -7.3
O=C(O)CC1(CC(=O)N2CCOCC2)CCCC1 | -3.4 | 4.2 | 1.7 | 0.4 | 35.7*
O=C(N/C=C/n1cnc2cc(C(F)(F)F)ccc21)c1ccc(F)cc1 | -1.0 | x | -7.0 | x | x
CCN1CCN(c2cc(N3CCc4ccccc4C3)c(F)cc2[N+](=O)[O-])CC1 | -3.6 | 61.6* | -31.8 | 1.3 | -21.7
COc1ccc(OCc2cc(C(=O)N[C@H]3CCCCNC3=O)no2)c(Cl)c1 | -0.7 | 15.8 | 21.3 | 0.3 | -3.1
Cc1ccc(C)c(N2CCN(C(=O)CN3C(=S)NC(C)(C)CC3C)CC2)c1 (configuration not stated) | 2.1 | 41.5* | -3.3 | 4.7 | 1.6
Cc1cc(C(=O)OCC(=O)Nc2cc(S(=O)(=O)N(C)C)ccc2Cl)c2ccccc2n1 | -0.7 | 9.6 | -5.9 | -0.3 | -14.0
Cc1cc(NC(=O)N2CCC(CN3CCCCCC3)CC2)ccc1Br | x | x | x | -0.2 | -4.1
Cc1cc(C(=O)OCC(=O)NCc2ccccc2)c2ccccc2n1 | 6.9 | x | -22.2 | x | x
CN(C)CCN(Cc1cc2cc3c(cc2[nH]c1=O)OCCO3)C(=S)NCC1CCCO1 (configuration not stated) | 1.3 | 40.8* | 1.5 | 0.0 | -1.1
CCOC(=O)c1ccc(NC(=O)CC2C(=O)OCCN2CC)cc1 (configuration not stated) | -5.3 | 47.7* | -2.5 | -1.0 | -4.5
CSc1oc(-c2ccccc2)nc1S(=O)(=O)c1ccc(C)cc1 | -3.9 | 34.3* | -3.5 | 2.5 | 0.6
N#Cc1c(NC(=O)CS(=O)(=O)c2ccc(Cl)cc2)sc2c1CCCCC2 | x | x | x | -4.0 | -2.2
CCC(CC)C(=O)Nc1nnc(S(=O)(=O)N2CCCCCC2)s1 | 0.0 | 31.9* | -0.4 | 0.0 | -13.1
O=[N+]([O-])c1ccc(C2=NN(c3ccccc3)C(c3ccco3)C2)cc1 (configuration not stated) | 0.0 | -2.6 | -5.7 | 56.1* | 2.9
Cc1cc(SCC(=O)N(C)c2c(N)n(Cc3ccccc3)c(=O)[nH]c2=O)nc2ccccc12 | -3.9 | 38.2* | -1.4 | 0.3 | -16.9
CSCCC(NC(=O)c1ccc(Cl)cc1)C(=O)OCC(C)=O (configuration not stated) | -6.4 | 32.1* | -5.5 | 1.1 | -4.3
CCCc1cc(=O)[nH]c(SCC(=O)NC(=O)NC2CCCC2)n1 | 1.2 | 32.1* | -14.5 | 0.6 | -14.5
Cc1ccc(C(=O)Nc2cc3cc(Cl)ccc3oc2=O)cc1 | x | x | x | -0.8 | -1.7
CCOC(=O)C1C(=O)Nc2nc(C)nn2C1c1ccccc1 (configuration not stated) | -1.9 | 41.9* | -12.8 | 0.5 | 5.4
